Assay results from PubChem BioAssay (NCI).
Compounds without any hit were thinned out: in the full panel of roughly 83,000, 20% have a hit.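 Assay: single dose, 48 h. Readout: percent growth (0 = no net growth; negative = cell death). Active: <10.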 A number with no mark means an inactive call. Activity calls are given as the source filed them.

Legend:
Test in all cases: NCI-60 one-dose screen, 48 h (100 = growth as untreated, 0 = no growth, -100 = all killed)
[1] = system: SN12C renal; conditions: 10 µM
[2] = system: UO-31 renal; conditions: 10 µM
[3] = system: TK-10 renal; conditions: 10 µM unless noted
[4] = system: ACHN renal; conditions: 10 µM
[5] = system: CAKI-1 renal; conditions: 10 µM
[6] = system: A498 renal; conditions: 10 µM
[7] = system: MOLT-4 leukemia; conditions: 10 µM
[8] = system: SR leukemia; conditions: 10 µM
[9] = system: RPMI-8226 leukemia; conditions: 10 µM
[10] = system: OVCAR-8 ovarian; conditions: 10 µM
[11] = system: OVCAR-5 ovarian; conditions: 10 µM
[12] = system: OVCAR-4 ovarian; conditions: 10 µM
[13] = system: SK-OV-3 ovarian; conditions: 10 µM
[14] = system: IGROV1 ovarian; conditions: 10 µM
[15] = system: OVCAR-3 ovarian; conditions: 10 µM
[16] = system: HS 578T breast; conditions: 10 µM
[17] = system: NCI/ADR-RES ovarian; conditions: 10 µM
[18] = system: CCRF-CEM leukemia; conditions: 10 µM

| Structure (SMILES) | growth [1] [%] | growth [2] | growth [3] | growth [4] | growth [5] | growth [6] | growth [7] | growth [8] | growth [9] | growth [10] [%] | growth [11] [%] | growth [12] | growth [13] [%] | growth [14] [%] | growth [15] | growth [16] [%] | growth [17] [%] | growth [18] |
| --- | --- | --- | --- | --- | --- | --- | --- | --- | --- | --- | --- | --- | --- | --- | --- | --- | --- | --- |
| O=S(=O)(O)c1cc(O)c2c(N=Cc3ccccc3O)c(S(=O)(=O)O)ccc2c1 | 109 | 73.2% | 118% | 101% | 96.2% | 107% | 99.2% | 95.1% | 97.5% | 105 | 103 | 109% | 103 | 88.4 | 105% | 103 | 104 | – |
| O=C(Nc1cccc(NC(=O)Nc2cc(C(F)(F)F)ccc2Cl)c1)Nc1cc(C(F)(F)F)ccc1Cl | 22 | 0.156% (active) | -13.8% (active) | 9.11% (active) | -2.82% (active) | -3.96% (active) | – | -15.6% (active) | -14.5% (active) | 14.3 | 27.7 | 7.2% (active) | 36.2 | 26.9 | -5.64% (active) | 18.9 | 26.2 | 5.91% (active) |
| c1ccc(CN2COc3c(ccc4c3OCN(Cc3ccccc3)C4)C2)cc1 | 11.1 | -17.5% (active) | 30.5% | 12.3% | 7.65% (active) | 51.6% | 0.409% (active) | 5.08% (active) | 21.9% | 23 | 41.8 | 26.3% | 10.1 | 32.1 | 24.6% | 53.6 | 16.6 | 5.13% (active) |
| COc1cc(/C=C/C(=O)c2ccccc2)cc(OC)c1OC | 53.3 | 49.7% | 112% | 51.1% | -23.3% (active) | – | 28.8% | – | 24.3% | 59.8 | 66.6 | 65% | 79 | 98.6 | 59% | 106 | 43.1 | – |
| COc1ccc(/C=C/c2cccc[n+]2C)cc1 | 110 | 64.9% | – | 91% | – | 71% | 102% | – | 90.3% | 105 | 95.8 | 107% | 78.8 | 85.3 | 103% | 119 | 103 | – |
| Cc1cc(=O)n(-c2ccc(F)cc2)[nH]1 | 104 | 83.3% | 136% | 96% | 98.9% | 99.7% | 99.7% | – | 94.2% | 95.2 | – | 99.2% | 95.3 | 102 | 103% | 102 | 109 | – |
